Test [1] in a line: qHTS assay for small molecule agonists of the p53 signaling pathway (AID 651631; calls by dose curve; note: nearly all actives have a fitted effect of over 15% in size). The method, boiled down: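 p53RE-bla HCT-116 cells; compounds 16 h, 37 °C; LiveBLAzer B/G FRET substrate 2 h RT; fluorescence intensity read-out, qHTS format.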
Test [2] is described as follows: qHTS assay for small molecules that induce genotoxicity in human embryonic kidney cells expressing luciferase-tagged ATAD5 (AID 651632). Note: nearly all actives have a fitted effect of over 15% in size. The method, boiled down:
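A rise in luciferase signal from ATAD5-tagged HEK293T cells marks genetic stress. Cells were exposed to compounds for 16 hr at 37C, 5% CO2, then luciferase was quantified after a 30 min room-temperature incubation with Amplite.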
A general note: Quantitative high-throughput screening tests each substance at several concentrations.

Test [3] is described as follows: qHTS assay for small molecule agonists of the p53 signaling pathway - cell viability (AID 651633; calls by dose curve; note: nearly all actives have a fitted effect of over 30% in size; note: potency is the fitted concentration of half-maximal effect). In a few lines:
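Viability counter-read: CellTiter-Glo luminescence (30 min, room temperature) in the same p53RE-bla plates. These plates had been exposed to compounds for 16 h at 37 C.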

Test [4] can be described thus: qHTS assay for small molecule disruptors of the mitochondrial membrane potential - cell viability (AID 720634; calls by dose curve;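 note: human HepG2 liver cancer cells; series mostly up to about 83 µM; nearly all actives have a fitted effect of over 20% in size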). The method, boiled down: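 Cytotoxicity was quantified from ATP content by CellTiter-Glo luminescence in the same wells as the MMP dye read-out. HepG2 (2,000 cells/well) were plated overnight and exposed to compounds for 1 hr at 37 C.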
Test [5] can be described thus: qHTS assay for small molecule disruptors of the mitochondrial membrane potential (AID 720635). Note: potency is the fitted concentration of half-maximal effect. The method, boiled down: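 Mitochondrial membrane potential tracked with Mito-MPS dye, red aggregates (ex 540/em 590 nm) against green monomers (ex 490/em 535 nm). Compound treatment 1 hr at 37C, dye 30 min in HepG2.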
The nature of test [6]: qHTS assay to test for compound auto fluorescence at 590 nm (red) in HepG2 cells (AID 720674). In a few lines: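 We screened compounds on adherent HepG2 cells, incubating them for an hour at 37 C in 5% CO2 before reading emission at 590 nm under 540 nm excitation; values reflect equivalence to Rose Bengal sodium fluorescence.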
Test [7] is described as follows: qHTS assay to test for compound auto fluorescence at 535 nm (green) in HepG2 cells (AID 720675).
A short description of test [8]: qHTS assay to test for compound auto fluorescence at 460 nm (blue) in HEK293 cells (AID 720678). In a few lines: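 Cells were seeded and left to adhere for 4-5 hr at 37C. Compounds were then pin-transferred. After an overnight incubation at 37C under 5% CO2, intrinsic fluorescence at 405/460 nm was measured and referenced to triamterene.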
A short description of test [9]: qHTS assay to test for compound auto fluorescence at 590 nm (red) in HEK293 cells (AID 720679). In a few lines:
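Each well held 2,000 HEK293 cells in medium containing 10% dialyzed FBS. Following 4-5 hr attachment at 37C, 23 nL test compound or DMSO was added; plates sat overnight, and red fluorescence (540/590nm) was recorded.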

Test [10] can be described thus: qHTS assay to test for compound auto fluorescence at 535 nm (green) in HEK293 cells (AID 720680).
Test [11] can be described thus: qHTS assay to test for compound auto fluorescence at 535 nm (green) in HEK293 cell free culture (AID 720682). In a few lines:
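Cell-free medium (DMEM, 10% FBS) receives compound or DMSO by pintool. Plate read directly at Ex 485/Em 535 nm. Signal converted to fluorescein equivalency.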

The nature of test [12]: qHTS assay to test for compound auto fluorescence at 590 nm (red) in HEK293 cell free culture (AID 720683). In a few lines:
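Red-channel autofluorescence of compounds in culture medium (DMEM, 10% FBS), no cells, measured at 540/590 nm. Rose Bengal sodium is the reference fluorophore for equivalence.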

The nature of test [13]: qHTS assay to test for compound auto fluorescence at 590 nm (red) in HepG2 cell free culture (AID 720684). In a few lines: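 Cell-free; medium MEM + 10% FBS; compound or DMSO added by pintool; read Ex 540/Em 590 nm; Rose Bengal sodium as red reference fluorophore.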
A short description of test [14]: qHTS assay to test for compound auto fluorescence at 460 nm (blue) in HepG2 cell free culture (AID 720685). In a few lines:
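Cell-free plates of MEM plus 10% FBS received 23 nL compound or DMSO vehicle; blue-channel (405/460 nm) intensity scored against triamterene as reference fluorophore.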

Test [15] can be described thus: qHTS assay to test for compound auto fluorescence at 535 nm (green) in HepG2 cell free culture (AID 720686).
A short description of test [16]: qHTS assay to test for compound auto fluorescence at 460 nm (blue) in HepG2 cells (AID 720687). In a few lines:
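Blue-channel autofluorescence (Ex/Em 405/460 nm, triamterene-equivalent) was measured after 1 hr compound exposure at 37 C, 5% CO2. Cells were HepG2, plated overnight at 37 C in MEM plus 10% FBS.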

Test [17] is described as follows: qHTS assay for small molecules that induce genotoxicity in human embryonic kidney cells expressing luciferase-tagged ATAD5 - cell viability (AID 651634; calls by dose curve; note: nearly all actives have a fitted effect of over 25% in size). In a few lines: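 Cytotoxicity counter-readout: after 15.5 hr compound treatment at 37C, live-cell protease activity in ATAD5-luciferase HEK293T cells measured by CellTiter-Fluor fluorescence, 30 min development at 37C.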

Test [18] in a line: qHTS assay to test for compound auto fluorescence at 460 nm (blue) in HEK293 cell free culture (AID 720681). In a few lines: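 Blue fluorescence (Ex 405/Em 460 nm, triamterene-equivalent) was read immediately after pin transfer of compound or DMSO into medium (DMEM, 10% FBS) without cells.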
The target in test [19] is Glucocorticoid receptor (Homo sapiens) (UniProt P04150). The test can be described thus: qHTS assay to identify small molecule agonists of the glucocorticoid receptor (GR) signaling pathway (AID 720691; active = well fitted activation curve with a large enough effect in the signal ratio in the repeat runs, not every such curve was filed as active; the % refers to the signal ratio). In a few lines: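 Agonist-mode qHTS in HeLa cells stably expressing a glucocorticoid-response-element beta-lactamase reporter. Fluorescence intensity read with FRET substrate (2 h, room temperature) after 18 h compound treatment at 37 C.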
Chain of Glucocorticoid receptor (Homo sapiens) (P04150 whole entry, looked up): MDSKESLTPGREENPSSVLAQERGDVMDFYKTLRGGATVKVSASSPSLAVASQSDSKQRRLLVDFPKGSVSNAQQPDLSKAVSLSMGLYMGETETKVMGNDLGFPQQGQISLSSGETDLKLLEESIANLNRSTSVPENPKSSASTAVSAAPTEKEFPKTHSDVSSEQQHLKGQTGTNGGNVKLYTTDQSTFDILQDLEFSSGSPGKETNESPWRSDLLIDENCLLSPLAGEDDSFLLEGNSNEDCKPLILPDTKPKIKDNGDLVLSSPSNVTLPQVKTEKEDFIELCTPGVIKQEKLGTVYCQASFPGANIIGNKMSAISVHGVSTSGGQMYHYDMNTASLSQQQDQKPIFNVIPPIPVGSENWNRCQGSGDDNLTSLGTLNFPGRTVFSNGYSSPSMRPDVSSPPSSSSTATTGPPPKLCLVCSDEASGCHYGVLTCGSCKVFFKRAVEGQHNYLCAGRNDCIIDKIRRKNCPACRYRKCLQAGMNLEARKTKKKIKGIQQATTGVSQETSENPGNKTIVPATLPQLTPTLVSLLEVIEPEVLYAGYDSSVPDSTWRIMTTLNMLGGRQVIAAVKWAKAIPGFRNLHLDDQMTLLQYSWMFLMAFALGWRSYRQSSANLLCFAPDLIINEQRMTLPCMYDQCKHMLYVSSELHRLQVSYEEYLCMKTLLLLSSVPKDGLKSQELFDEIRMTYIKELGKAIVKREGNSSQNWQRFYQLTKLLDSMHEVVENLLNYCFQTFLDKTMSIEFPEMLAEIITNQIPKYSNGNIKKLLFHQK

For test [20] the target is unchanged. The experiment in a line: qHTS assay to identify small molecule antagonists of the glucocorticoid receptor (GR) signaling pathway (AID 720692; active = well fitted inhibition curve with a large enough effect in the signal ratio in the repeat runs, not every such curve was filed as active; the % refers to the signal ratio). In a few lines: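 Inhibition of dexamethasone-driven (5 nM final) beta-lactamase expression was measured in GRE-reporter HeLa cells over 18 h at 37C. Fluorescence was read after 2 h with the B/G FRET substrate at room temperature.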

Several values for one entry are separate records, joined by “and”; a condition that tells them apart may be missing. Identical values can stand only once. Results filed as inconclusive are left out. Some structures have more than one record in an assay (separate samples or runs), and their calls can disagree. Activity calls are given as the source filed them. Unless noted, calls come from the whole dose curve; as a rule, active = well fitted curve in the direction sought with a large enough effect in the repeat runs; inconclusive = weak or mixed curves; inactive = no such curve, though single readings can be large; an effect the other way counts as inactive or inconclusive.

As for `CC(=O)OCCOCCOCCOC(C)=O`, the Potency entry in test [1], in test [2], in test [3], in [4], in test [5] and in [7] was “inactive” each time. For the same compound, the Potency entry in test [8], in [10], in test [11], in test [14], in test [15] and in [16] was “inactive” each time. In addition, the outcome in test [6], in [9], in [12] and in test [13] was inactive.

`CC1COC(=O)O1` (stereo not given): the Potency entry in [1], in test [2], in [17], in test [4], in [5] and in [7] was “inactive” each time. Besides, the Potency entry in [8], in test [18], in test [11], in test [14], in test [15] and in test [16] was “inactive” throughout. Besides, the Potency result in [19] and in [20] was “inactive” throughout. In addition, the call in test [9], in test [12] and in test [13] was inactive.

On to `CCC(CO)(CO)COCC(CC)(CO)CO`, for which the Potency result in test [1], in test [2], in test [17], in test [4], in test [5] and in test [7] was “inactive” each time. Besides, the Potency result in test [8], in test [10], in test [18], in test [11], in test [14] and in test [15] was “inactive” throughout. For the same compound, the Potency result in test [16] and in [19] was “inactive” in each case. For the same compound, the outcome in [6], in test [9], in [12] and in test [13] was inactive.

Take `O=Cc1ccc(Cl)cc1`: the Potency entry in [1], in [2], in [17], in test [4], in test [7] and in test [8] was “inactive” in each case. In addition, the Potency result in test [10], in test [18], in test [11], in test [14], in test [15] and in test [16] was “inactive” each time. In addition, the outcome in [6], in [9], in test [12] and in test [13] was inactive.

Take `OCCOCCN1CCN(C(c2ccccc2)c2ccc(Cl)cc2)CC1` (stereo not given): the Potency result in test [1], in test [2], in test [4], in test [7], in test [8] and in [18] was “inactive” in each case. Also, the Potency entry in test [11], in [14], in test [15] and in test [16] was “inactive” each time. For the same compound, the Potency entry in test [3] is “inactive and 60.3 µM (active)”. The compound was classed as inactive in test [6], in [9], in test [12] and in test [13].

For `Cc1cccc(O)c1C`, the Potency result in [1], in test [2], in test [4], in test [5], in [7] and in test [8] was “inactive” throughout. Further, the Potency result in test [18], in test [11], in test [14], in test [15], in test [16] and in [19] was “inactive” throughout. Moreover, the Potency result in test [20] is “inactive”. Besides, the call in test [6], in [9], in test [12] and in test [13] was inactive.

As for `CN1C(=O)c2ccc([N+](=O)[O-])cc2C1=O`, the Potency entry in test [1], in test [2], in test [3], in [4], in test [7] and in test [8] was “inactive” each time. Moreover, the Potency result in [10], in [11], in [14], in [15] and in [16] was “inactive” in each case. Moreover, in [5], the Potency is 61.1 µM (active). For the same compound, the result in test [6], in test [9], in test [12] and in test [13] was inactive.
